Laboratory results published in PubChem BioAssay AID1345082 (National Center for Advancing Translational Sciences (NCATS), 2018).
Screen size: about 94,000 compounds; about 4,000 (4.3%) were called active. About 29% were inconclusive and are not listed. Only a selection was taken, and actives are over-represented in it overall. Unmarked numbers belong to inactive results. Calls follow the shape of the dose curve; as a rule, active = well fitted inhibition curve with a large enough effect; inconclusive = small, poorly fitted or top-dose-only effect; inactive = no such curve, though single readings can be large or run the other way.

Test: Cytotoxic Profiling in NIH 3T3 Cell Line of Diverse Libraries Using Quantitative High-Throughput Screening; also: nearly all actives have a fitted effect of over 55% in size
Details: NIH 3T3 viability, CellTiter-Glo ATP luminescence, 48-72 h; series mostly up to 96.7 µM; activity change, negative = cytotoxicity: at the top concentration
Summary of the method: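 Cytotoxicity was measured by CellTiter-Glo ATP luminescence after 48 or 72 h compound exposure at 37 °C. Mouse NIH 3T3 fibroblasts were seeded at 400 cells/well and dosed by 23 nL pin transfer.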
% is scaled to controls: 0 for no effect and ±100 for the full control effect; potency is read from the fitted curve at half-maximal effect.

SMILES | outcome | activity change, negative = cytotoxicity | Potency
COC(=O)[C@@H]1C[C@@H](NC(=O)c2ccc(-c3nnn(C)n3)cc2)CN1C | – | 0.0956% | –
CCOc1cc(C)c(CN2C[C@@H](CN(C)C)C[C@H](CO)C2)cc1C(C)C | – | – | 31.6 µM (active)
COc1ccc(C(=O)N2CCCC(C(=O)N3CCCC(c4nc5ccncc5[nH]4)C3)C2)cc1 (configuration not stated) | – | -24% | –
CCn1cnnc1CC1CCN(C(=O)C2CCN(Cc3nc(-c4cccc(C)c4)oc3C)CC2)CC1 | – | -19% | –
COc1ccc(CNC(=O)[C@H]2O[C@H](CCN3CCN(C)CC3)CC[C@@H]2O)cc1 | – | -1.12% [at 174 µM] | –
COC[C@@H]1CN(Cc2ccccn2)C[C@H]1C(=O)N(C)C | – | -6.36% | –
COc1cccc(-c2cccc(C(=O)N3CCCC3C(=O)NCC3CC3)c2)c1 (configuration not stated) | – | -10.9% | –
CCCN1CCCC2(CCN(C(=O)C(=O)c3cccn3C)C2)C1=O (configuration not stated) | – | 0.429% | –
Cc1cccc(S(=O)(=O)N2CCC(n3cnnc3C(C)C)CC2)c1 | – | -17.6% | –
Cc1nc(C(=O)N2CC[C@H](NS(=O)(=O)c3cccs3)C[C@H]2C(=O)N[C@H](Cc2c[nH]c3ccccc23)C(N)=O)cs1 | – | 2.43% | –
COc1ccccc1N1CCN(C(=O)CCc2conc2-c2ccccc2F)CC1 | – | -8.02% | –
COc1ccc(-c2cc(-c3cnc4[nH]ccc4c3)cn3cncc23)cn1 | – | – | 39.8 µM (active)
Cc1cccc(C(=O)N2CCC(Oc3ccc(-c4noc(C(C)C)n4)cc3)C2)c1 (configuration not stated) | – | -31.8% | –
CN(C)C(=O)c1ccc2oc(-c3ccnc(Cl)c3)nc2c1 | – | – | 28.2 µM (active)
COCCOCc1nc(C2CCN(C(=O)c3ccncc3)CC2)no1 | – | -9.28% | –
Cc1nc2c(c(-c3ccc(Cl)cc3)n1)CCN([S+](=O)([O-])c1c(C)noc1C)CC2 | – | -12.1% | –
Cc1noc(CC2CCOC3(CCN(C(=O)c4ccc(C#N)cc4)CC3)C2)n1 (configuration not stated) | – | -17.6% | –
CCN1C(=O)C2CC3(CCN(C(=O)c4cc5ccccc5[nH]4)CC3)CN2C1=O (configuration not stated) | – | -24.2% | –
O=C1CCN(C(=O)Cc2c[nH]c3ccccc23)CCCCCCN1 | inactive | – | –
COc1ccc(-c2cccc(C(=O)NC3CC3)c2)nn1 | – | -28.6% [at 138 µM] | –
CC1=C[C@@H](CNC(=O)NC(C)C)[C@H](C(C)C)C[C@H]1Cc1nnc(-c2ccncc2)o1 | – | – | 56.2 µM (active)
CC1=C[C@@H](CN2CCN(CCO)CC2)[C@H](C(C)C)C[C@H]1Cc1nnc(-c2ccc(C)cc2)o1 | – | – | 39.8 µM (active)
COc1ccc(CNC(=O)NCC2Cn3cccc3CN2C)cc1 (configuration not stated) | – | 1.33% | –
O=C(c1ccoc1)N1CCCC(c2nc(CCOCC3CCCC3)no2)C1 (configuration not stated) | – | -12.7% | –
c1ccc(CO[C@@H]2CO[C@H]3[C@@H]2OC[C@@H]3n2nnnc2SCc2ccco2)cc1 | – | – | 89.1 µM (active)

SMILES | outcome | activity change, negative = cytotoxicity | Potency
O=C(C1CCCN(Cc2cccc(-c3ccc(F)cc3F)c2)C1)N1CCN(Cc2ccccc2)CC1 (configuration not stated) | – | – | 39.8 µM (active)
COc1ccc(C(=O)N2CCN(C(=O)Nc3cccc(OC)c3)C[C@@H]2C(=O)N[C@H]2CCCNC2=O)cc1 | – | 4.28% | –
C[S+](=O)([O-])N1CCC2(C1)N=C(c1ccccn1)C(=O)N2 (configuration not stated) | – | 3.04% [at 138 µM] | –
CC[C@H]1CN(S(C)(=O)=O)CC[C@H]1CC(=O)NCc1ccco1 | inactive | – | –
COc1cccc(NC(=O)Cn2c(=O)n(-c3ccc(F)cc3)c(=O)c3c2cc(C)n3C)c1 | – | -15.1% | –
CC(C)N1CC2(C1)C(=O)N(Cc1cccc(Cl)c1)C(=O)[C@@H]1C[C@@H](O)CN12 | inactive | – | –
COc1ccc(CC(=O)NC2CCCc3c2[nH]c2ccccc32)cc1 (configuration not stated) | – | – | 31.6 µM (active)
CCNC(=O)N[C@H]1[C@H](O)[C@@H](N(C)CCc2ccccn2)[C@@H]2OC[C@H]1O2 | – | 3.61% [at 174 µM] | –
Cc1cccc(-c2nc3ccc(C(=O)N4CCCCC4)cc3o2)n1 | – | – | 10 µM (active)
C=CCNC(=O)N[C@H]1C[C@@H](C(=O)N[C@H](Cc2c[nH]c3ccccc23)C(N)=O)N(C(=O)C=C(C)C)C1 | – | -1.24% | –
O=C(C1CCCC1)N1Cc2ccccc2CC2(CCCCN2CC2CCNCC2)C1 (configuration not stated) | – | – | 17.8 µM (active)
Cc1ncc2c(c1CNC(=O)c1ccccc1F)CCN(C(=O)Cc1cccc(F)c1)C2 | inactive | – | –
COCCN1CCN(C(=O)[C@@H]2Cc3cn(C)c4cccc(c34)[C@H](CC(C)C)N2)CC1 | – | -2.5% [at 174 µM] | –
COc1nccnc1NC1CCN(C(=O)NCc2ccccc2)CC1 | – | -21.9% | –
O=C(NCc1nc(-c2ncccn2)no1)[C@H]1CNC[C@@H](C(=O)N2CCCC2)C1 | – | -8.69% | –
CC/C=C/CC(=O)N1CCC2(CCN(Cc3cccnc3)CC2)C(CO)C1 (configuration not stated) | – | 3% | –
CCn1ccc(C(=O)N2C[C@@H]3CCCN4CCC[C@@H]([C@H]34)[C@H]2CCCC(=O)Nc2ccccc2)n1 | inactive | – | –
Cc1ccc(OCCC2CCN(C(=O)c3cnccc3C)C2)cc1 (configuration not stated) | – | -16.8% | –
COc1cccc(NC(=O)c2ccc3c(c2)NC(C)(COc2ccccc2)CO3)c1 (configuration not stated) | – | – | 39.8 µM (active)
O=C(NCCc1noc(-c2ccccc2)n1)C1CC1 | inactive | – | –
Cc1cc(C(=O)N2CCC(N3C(=O)C(O)C34CCCCC4)CC2)nn1C (configuration not stated) | – | -3.23% | –
Cc1noc(-c2cccc(OC3CN(C(=O)CN4C(=O)CCC4=O)C3)c2)n1 | – | 2.78% | –
CCC1CN(Cc2cn(-c3ccccc3)nc2-c2ccc(OC)cc2F)CCO1 (configuration not stated) | – | -4.55% | –
CN(CC#N)C(=O)[C@H]1CN(Cc2ccccc2)C[C@H]1C(=O)O | inactive | – | –
COCC(=O)NC1CCC12CCN(C(=O)Nc1ccccc1)CC2 (configuration not stated) | – | -13.9% | –

SMILES | outcome | activity change, negative = cytotoxicity | Potency
CC(C)(C)c1coc([C@@H]2COCCN2C2CCC2)n1 | inactive | – | –
CC(C)c1nc2c(c(-c3ccc(Cl)cc3)n1)CN(C(=O)c1ccccc1)CC2 | – | -19.8% | –
O=C(NC1CCN(c2nc3ncccc3o2)CC1)c1ccc(F)cc1 | – | -19.8% [at 138 µM] | –
Cn1cc(CN2CC[C@H](c3nnc(-c4cccnc4)o3)C2)c2ccccc21 | inactive | – | –
c1ccc(CN2CCNc3cc(NCc4cccnc4)ncc3C2)cc1 | – | – | 50.1 µM (active)
O=C(CCC1CCCN(S(=O)(=O)c2ccc(F)cc2)C1)NC1CCS(=O)(=O)C1 (configuration not stated) | – | -23% | –
COc1ccc2c(c1)nc1n2[C@@H](CNC(=O)c2ccncc2)COC1 | – | -26.6% [at 174 µM] | –
COc1ccc(C(=O)N2CCCC2C(=O)N2CCCC2c2nc3ccncc3[nH]2)cc1 (configuration not stated) | – | -3.18% | –
COc1ncccc1Nc1ncc(-c2ccccc2)c2c1OCC2 | – | -15% [at 138 µM] | –
COc1ccc(C(=O)N2CCC(CCn3c(C)cnc3C3CC3)CC2)cc1 | – | -23.3% | –
O=C(N[C@@H]1CN(c2ncccn2)C[C@H]1CO)c1ccco1 | – | -10.3% | –
CC(C)CN1CCOC[C@H](Oc2ccc(S(C)(=O)=O)cc2)C1 | – | -3.34% [at 138 µM] | –
CNC(=O)[C@@H]1CN(C(=O)c2n[nH]c3ccccc23)C[C@H]1COC | – | -30.5% | –
CCn1cc(S(=O)(=O)N2CC[C@@H]3C(=O)NCCCCCCN(Cc4ccncc4)[C@@H]3C2)cn1 | – | -21.9% | –
O=C(COc1ccc(NC(=O)C2CC2)cn1)NCc1ccc(F)cc1F | – | -0.432% | –
CCc1cc(=O)n(CC(=O)Nc2ccccc2F)c(-c2cccc(F)c2)n1 | – | -11.4% | –
CC(C)C[C@@H]1N[C@H](C(=O)NC(C)C)Cc2c[nH]c3cccc1c23 | – | – | 100 µM (active)
O=C(c1ccc2c(c1)OCO2)N1CCC(n2c(=O)[nH]c3ccccc32)CC1 | – | -23% | –
CCCN1C(=O)Cc2ccccc2C1C(=O)NCc1cccc(OC)c1OC (configuration not stated) | – | 3.13% | –
CC1(C)[C@H](Cc2cc(CC3CCCCC3)on2)C[C@@H]1NC1CCOCC1 | – | – | 31.6 µM (active)
O=C(NCc1ccccc1)c1ccc2nc(-c3ccnc(Cl)c3)oc2c1 | – | -10.4% [at 138 µM] | –
O=C(Cn1c2c(c(=O)n1Cc1ccccc1)CCN(Cc1ccccc1)C2)NCc1cccc(Cl)c1 | – | -22.1% | –
COc1ccc(-c2cc(N3CCC(NC(=O)c4ccoc4)CC3)n[nH]2)cc1 | inactive | – | –
COc1ccc(-c2nc(CN3CCOC(CN)C3)c(C)o2)c2ccccc12 (configuration not stated) | – | – | 25.1 µM (active)
COc1ccc(-c2cccc(C(=O)N3CCN(C(=O)Cc4cccc(Cl)c4)CC3)c2)nn1 | – | -25.1% | –

SMILES | outcome | activity change, negative = cytotoxicity | Potency
COc1cc2c(cc1OC)C(CNC(=O)c1ccc(Cl)cc1)N(C(=O)Nc1ccccc1)CC2 (configuration not stated) | – | -27% | –
COc1ccc(CN[C@@H]2CCC[C@@H](C(=O)NCc3cc(C)on3)CC(=O)N(C)C2)cn1 | inactive [at 174 µM] | – | –
COc1cccc(NC(=O)c2cnc3n[nH]c(-c4ccc(OC)cc4C)c3n2)c1 | – | – | 50.1 µM (active)
Cc1ccc(Cl)cc1NC(=O)CN1C(=O)NC(c2ccc(Cl)cc2)C2=C1COC2=O (configuration not stated) | – | – | 35.5 µM (active)
Cc1cc(C)cc(-c2ccc(CN3CCCC(NC(=O)c4ccccc4)C3)cc2)c1 (configuration not stated) | – | – | 22.4 µM (active)
CN(CC1CCOCC1)C(=O)c1ccc(Cl)cc1 | – | -0.189% | –
COc1cccc2c1CCN=C2C[C@H]1CN(C(=O)C(C)(C)C)CC[C@H]1CC(=O)O | – | -20.9% [at 174 µM] | –
C=CCNC(=O)c1ccc2ccnn2c1 | – | -2.27% [at 174 µM] | –
COCCn1c(C)cc(C(=O)N2CCCCCCNC(=O)CC2)c1C | – | -18.9% | –
O=C(NC1CCC(n2cc(C(=O)N3CCCC3)nn2)CC1)C(c1ccccc1)C1CCCC1 (configuration not stated) | inactive | – | –
COc1ccc([S+](=O)([O-])c2nnn3c2nc(NC2CCCC2)c2ccccc23)cc1 | – | -9.25% | –
O=C(NCCc1ccc(Cl)cc1)c1ccc2oc(-c3cccnc3)nc2c1 | – | -15.1% | –
CN1Cc2c(cc(N3CCOCC3)nc2-c2cccc(F)c2)C1=O | – | – | 8.91 µM (active)
COC(=O)[C@@H]1C[C@H](NC(=O)c2cc(OC)nc(OC)n2)CN1C | – | 2.76% | –
Cc1[nH]ncc1CNC(=O)C1CCN(c2cnn(CC3CC3)c(=O)c2)C1 (configuration not stated) | – | 3.61% | –
CS(=O)(=O)N1C[C@H]2CCN(C(=O)c3ccc(=O)[nH]c3)C[C@H]21 | – | -12.6% | –
COCCCNC(=O)c1ccc2oc(-c3ccc(OC)nc3)nc2c1 | – | -22% [at 138 µM] | –
O=C(NCC1CCOCC1)Nc1cccc(Cl)c1 | inactive | – | –
COc1ccc(CC(=O)Nc2cc(-c3cccnc3)nn2-c2ccccc2)cc1 | – | -35.3% | –
C=CCN(C)C(=O)C[C@@H]1c2nc(NC(=O)c3ccc(C(C)(C)C)cc3)sc2C[C@@H]2[C@](C)(CO)[C@H](O)CC[C@]21C | – | – | 28.2 µM (active)
CN(C)C[C@@H]1CN(C)C[C@H]1NC(=O)c1cnn(C)c1 | – | -4.02% | –
Cc1noc2c(N3CCC(c4ccccc4)CC3)cc(-c3cccnc3)nc12 | – | -24.6% [at 138 µM] | –
